# Laboratory results reported in PubChem BioAssay (NCATS).
# Records with an inconclusive call do not appear. A number with no mark means an inactive call. Active and inactive are the calls of the source. Calls come from the whole dose curve; as a rule, active = well fitted cell-killing curve with a large enough effect; inconclusive = small, poorly fitted or top-dose-only effect, or effect the other way; inactive = flat fitted curve, though single readings scatter.
# Test system: SKOV3
# Assay: Primary qHTS to identify gynecologic anti-cancer compounds using libraries of approved drugs and bioactive compounds (AID 1345084); note: nearly all actives have a fitted effect of over 55% in size
# Conditions: Gynecologic cancer cell panel viability, ATPlite luminescence, 48 h; series mostly up to 57.5 µM; activity change, negative = cytotoxicity: at the top concentration
# Summary of the method: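 48 h compound exposure at 37 C, 5% CO2; five-point qHTS. ATPlite luminescence readout of cell ATP.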
# % is set by controls: 0 for no effect and ±100 for the full control effect; potency is the fitted concentration of half-maximal effect.
SMILES,"activity change, negative = cytotoxicity",Potency
Fc1ccc(N2CCCCC2)c(NC(=S)c2ccncc2)c1,-4.81%,–
O=C(Cc1c(F)cccc1F)Nc1cc(OCc2ccc(Cl)cc2)ccn1,-7.29%,–
CCN(c1cc(-c2ccc(CN3CCOCC3)cc2)cc(C(=O)NCc2c(C)cc(C)[nH]c2=O)c1C)C1CCOCC1,-11.5%,–
C/C=C(/C)C(=O)O[C@@H]1C[C@@H](OC(=O)CC(C)C)C2(C)C3C(=O)C=C(C)C2C3C1(C)C (some centres undefined),-6.73% [at 25.3 µM],–
CCOc1cc(C(C)(C)C)ccc1C1=NC(C)(c2ccc(Cl)cc2)C(C)(c2ccc(Cl)cc2)N1C(=O)N1CCN(CCCS(C)(=O)=O)CC1 (centres undefined),4.58%,–
COc1ccc(S(=O)(=O)N2CCC[C@H]2C(=O)Nc2cc(C)cc(C)c2)cc1,-13.9%,–
CN(C)C(=O)Nc1cc(-c2ccccc2)ccc1N(C)C,-9.8%,–
COc1ccc(NC(=O)c2ccc(C(=N)N(C)C)cc2)c(C(=O)Nc2ccc(Cl)cn2)c1,-2.18%,–
Nc1nccc(-c2c(-c3ccc(F)cc3)ncn2C2CCCCC2)n1,-9.92%,–
CC(C)c1cc(-c2ccc(F)c3ccccc23)nc(N)n1,11.7%,–
CNc1cccc(CCOc2ccc3c(c2)CN(CC(F)(F)F)C(=O)[C@H](CC(=O)O)C3)n1,–,1.78 µM (active)
Cn1ccc(NC(=O)c2cc(Oc3ccc(C(=O)N4CCC4)c(F)c3)c3c(c2)OC(C)(C)C3)n1,-21.5%,–
C=C(C(=O)OC[C@H]1O[C@@H](OC(=O)/C=C/c2ccccc2)[C@H](O)[C@@H](O)[C@@H]1O)C(O)CO (some centres undefined),-1.76% [at 25.3 µM],–
Clc1cccc(COc2cncc(N3CCNCC3)n2)c1,-5.34%,–
O=C(Nc1ccccc1Br)NC1CCN(c2ccc(C(F)(F)F)cn2)C1 (centres undefined),0%,–
C=CC(C)(O)CC/C=C(/C)COC(=O)C(C)C1CCC(C)(C=C)O1 (centres undefined),-8.33% [at 38.5 µM],–
Cc1noc(C)c1-c1cc(O)cc(C(O)c2ccccc2)c1 (centres undefined),–,15.8 µM (active)
COc1cccc(NCCC2(c3ccccc3)CC(C)(C)OC(C)(C)C2)c1,-21.9%,–
CC1(NC(=O)c2ccc(C#Cc3cccc(F)c3)cn2)COC1,7.82%,–
O=C(NCCN1CCC(n2c(=O)[nH]c3ccccc32)CC1)c1cc2cc(F)ccc2[nH]1,0.0751%,–
Cc1c(C(=O)Nc2ccc(N3CCC(N4CCOCC4)CC3)c(C#N)c2)cnn1-c1ccc(Cl)cc1,-2.89%,–
CCN1CCC[C@@H]1CNC(=O)c1ccc2c(c1)NC(=O)c1cccc(C)c1S2,-3.4%,–
CC1=CC2/C=C(\C)CCC3OC(C)(C)OC3CCC(=O)C23C(=O)NC(CC(C)C)C3C1C (centres undefined),-14.7% [at 25.3 µM],–
CC1(CO)CC2C(O)C3=C(CC(C)(O)C2C1)C(=O)OC3 (centres undefined),0%,–
